AmpC detergent: AmpC beta-lactamase inhibition with detergent present; P00811; AmpC hydrolysis of nitrocefin, absorbance 480 nm, 0.01% Triton; Potency, µM (doses to about 114 µM), most hits filed as inhibitors; 370,000 compounds, 0.041% hits; AID 485294; also: nearly all actives have a fitted effect of over 25% in size
Target sequence (P00811 whole entry, looked up): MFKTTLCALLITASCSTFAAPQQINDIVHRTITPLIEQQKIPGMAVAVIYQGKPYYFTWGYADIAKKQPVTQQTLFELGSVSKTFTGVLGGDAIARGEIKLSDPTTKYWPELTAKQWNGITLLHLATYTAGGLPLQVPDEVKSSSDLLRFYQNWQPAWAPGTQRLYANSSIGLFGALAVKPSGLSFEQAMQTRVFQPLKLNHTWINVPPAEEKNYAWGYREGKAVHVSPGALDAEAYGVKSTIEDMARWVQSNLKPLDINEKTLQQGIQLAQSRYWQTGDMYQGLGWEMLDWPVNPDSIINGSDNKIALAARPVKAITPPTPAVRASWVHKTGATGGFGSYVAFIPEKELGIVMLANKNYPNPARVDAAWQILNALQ
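AmpC (5.3 nM in the dispensed reagent) in 20 mM phosphate pH 7.0 with 0.01% (detergent screen) or 0.0001% Triton X-100 was preincubated with compounds for 15 min at room temperature. Nitrocefin was then added from an 800 uM solution, and hydrolysis was followed at 480 nm.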
CHX counter: affects cycloheximide protein synthesis inhibition readout, counter-screen. cell reporter, cycloheximide protein synthesis inhibition counterscreen. 300,000 compounds, 12% hits. max response, %; in the data active = max response mostly above about 13%, no sharp cut-off; inactive = mostly below about 14%; also: read at 38.3 µM for the half of the compounds with a filed dose
Shiga toxin inh: Shiga toxin inhibition. Vero cells, Shiga toxin protein synthesis inhibition reporter. inhibition, % at 38.7 µM. 290,000 compounds, 9.2% hits; in the data active = inhibition mostly above about 28%, no sharp cut-off; inactive = mostly below about 43%
NS1 function inh: influenza NS1 inhibition | Potency, µM (doses to about 46.1 µM) | 270,000 compounds, 0.4% hits | AID 2326; calls by dose curve; also: actives are rising curves; nearly all actives have a fitted effect of over 50% in size
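S. cerevisiae expressing influenza A NS1, grown in glucose, washed, then diluted 1:100 into pH 6.0 -URA galactose medium with 23 nl compound. Growth recovery read as OD600; NS1-free strain serves as control.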
AmpC inh no detg: blocks E. coli AmpC beta-lactamase in detergent-free assay. P00811. AmpC nitrocefin hydrolysis, absorbance 480 nm, 0.0001% Triton. Potency, µM (top dose mostly 57.1 µM), usual class: inhibitors. 330,000 compounds, 0.52% hits; also: nearly all actives have a fitted effect of over 20% in size
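AmpC (5.3 nM in the dispensed reagent) in 20 mM phosphate pH 7.0 with 0.01% (detergent screen) or 0.0001% Triton X-100 was preincubated with compounds for 15 min at room temperature. Nitrocefin was then added from an 800 uM solution, and hydrolysis was followed at 480 nm.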
Hits are given with their value; [ ] = another dose, or the depositor's remark. The sample as a whole holds a higher share of hits than the screen did. Unless noted, calls follow the shape of the dose curve; as a rule, active = well fitted curve in the direction sought with a large enough effect; inconclusive = small, poorly fitted or top-dose-only effect, or another doubt; inactive = no such curve, though single readings can be large; an effect the other way counts as inactive or inconclusive.

Results for Cc1ccc(NC(=O)CN2C(=O)c3ccccc3S2(=O)=O)cc1C ?
AmpC detergent: inactive; CHX counter: 11; Shiga toxin inh: inactive; NS1 function inh: inactive; AmpC inh no detg: inactive

Results for Cc1cccc(CC(=O)Nc2cccc(-c3nc4cccnc4s3)c2)c1 ?
AmpC detergent: inactive

Results for N#Cc1c(NC(=O)C2CC=CCC2C(=O)O)sc2c1CCCCCC2 (configuration not stated) ?
AmpC detergent: inactive; CHX counter: inactive; Shiga toxin inh: inactive; NS1 function inh: inactive; AmpC inh no detg: inactive

What do the screens show for `COc1cccc(Oc2ccc(C(F)(F)F)cc2N)c1`?
AmpC detergent: inactive; CHX counter: 29; Shiga toxin inh: 87; NS1 function inh: inactive; AmpC inh no detg: inactive

How did c1ccc(-n2ncc3c2ncn2nc(-c4ccco4)nc32)cc1 do in these assays?
AmpC detergent: inactive; CHX counter: 38; Shiga toxin inh: 46; NS1 function inh: inactive; AmpC inh no detg: inactive

What do the screens show for `C#CCOc1ccc(/C=N/NC(=O)c2cccnc2)cc1OCC`?
AmpC detergent: inactive; CHX counter: inactive; Shiga toxin inh: inactive; AmpC inh no detg: inactive

Results for Cc1ccc(/C(=N/Nc2ncnc3ccccc23)C(=O)O)cc1 ?
AmpC detergent: inactive; CHX counter: 80; Shiga toxin inh: 93; NS1 function inh: inactive; AmpC inh no detg: inactive

What do the screens show for `O=C(N/N=C/c1ccc(O)cc1)c1cccc(C(F)(F)F)c1`?
AmpC detergent: inactive; CHX counter: inactive; Shiga toxin inh: inactive; NS1 function inh: inactive; AmpC inh no detg: inactive

What do the screens show for `Cc1c(C(=O)NCC(C)C)sc2nc(-c3ccc(F)cc3)cn12`?
AmpC detergent: inconclusive; CHX counter: 20.6; Shiga toxin inh: inactive; NS1 function inh: inactive; AmpC inh no detg: inactive

How did Cc1cc(C)nc(NC(=O)c2cccc(Br)c2)n1 do in these assays?
AmpC detergent: inactive; CHX counter: inactive; Shiga toxin inh: inactive; NS1 function inh: inactive; AmpC inh no detg: inactive

What do the screens show for `CCOc1ccc(-n2c(C)c(C(=O)OC)c3cc(O)ccc32)cc1`?
AmpC detergent: inactive; CHX counter: inactive; Shiga toxin inh: inactive; NS1 function inh: inactive; AmpC inh no detg: inactive

What do the screens show for `CC1CCc2c(sc(NC(=O)c3ccccc3C(=O)O)c2C#N)C1` (configuration not stated)?
AmpC detergent: inactive; CHX counter: inactive; Shiga toxin inh: inactive; NS1 function inh: inactive; AmpC inh no detg: inactive

How did COc1ccc(-c2noc(C3CC(=O)N(c4ccccc4)C3)n2)c(OC)c1 (configuration not stated) do in these assays?
AmpC detergent: inactive

What do the screens show for `Cc1ccc(N2CC(c3nnc(NC(=O)c4ccco4)s3)CC2=O)cc1Cl` (configuration not stated)?
AmpC detergent: inactive

What do the screens show for `CC(=O)Nc1ccc(OCc2ccc3c(c2)OCO3)cc1`?
AmpC detergent: inactive; CHX counter: 46; Shiga toxin inh: 167; NS1 function inh: inactive; AmpC inh no detg: inactive

Results for CN(C(=O)c1cc(COc2ccc(F)cc2Cl)on1)C1CCCc2ccccc21 (configuration not stated) ?
AmpC detergent: inactive; CHX counter: inactive; Shiga toxin inh: inactive; NS1 function inh: inactive; AmpC inh no detg: inactive

How did COc1ccc(OCCCSc2ncccn2)cc1 do in these assays?
AmpC detergent: inactive; CHX counter: 39; Shiga toxin inh: 104; NS1 function inh: inactive; AmpC inh no detg: inactive

How did O=C(Nc1nccs1)c1ccc(N2C(=O)[C@@H]3[C@H](C2=O)[C@H]2C=C[C@@H]3C2)cc1 do in these assays?
AmpC detergent: inactive; CHX counter: 26; Shiga toxin inh: 54; NS1 function inh: inactive; AmpC inh no detg: inactive

Results for CNC(=S)N1CCN(c2nc3ccccc3s2)CC1 ?
AmpC detergent: inactive; CHX counter: 46; Shiga toxin inh: 69; NS1 function inh: inactive; AmpC inh no detg: inactive

How did CC(C)Oc1cccc(C(=O)Nc2ccc3oc(-c4ccccc4)nc3c2)c1 do in these assays?
AmpC detergent: inactive

What do the screens show for `CC(=O)N1CCN(c2ccc(NCc3ccc(-c4ccc(Br)cc4)o3)cc2)CC1`?
AmpC inh no detg: inactive

How did COc1ccc(CNC(=O)NC2CCCCC2)cc1 do in these assays?
AmpC detergent: inactive; CHX counter: 25.9; Shiga toxin inh: 32.7; NS1 function inh: inactive; AmpC inh no detg: inactive

Results for COc1ccc2oc(=N)c(C(=O)Nc3ccccc3)cc2c1 ?
AmpC detergent: inactive; CHX counter: 39; Shiga toxin inh: 85; NS1 function inh: inactive; AmpC inh no detg: inactive

What do the screens show for `CN(Cc1ccccc1)S(=O)(=O)c1cccs1`?
AmpC detergent: inactive; CHX counter: inactive; Shiga toxin inh: inactive; NS1 function inh: inactive; AmpC inh no detg: inactive

What do the screens show for `O=C(Nc1ccc2ccccc2c1)c1ccc(Br)o1`?
AmpC detergent: inactive; CHX counter: 43; Shiga toxin inh: 86; NS1 function inh: inactive; AmpC inh no detg: inactive

How did Cc1ccc(S(=O)(=O)NNc2ccccc2)c(C)c1 do in these assays?
AmpC detergent: inactive; CHX counter: inactive; Shiga toxin inh: inactive; NS1 function inh: inactive; AmpC inh no detg: inactive

How did COc1ccc(Cl)cc1NC(=O)c1cnc2sccn2c1=O do in these assays?
AmpC detergent: inconclusive; CHX counter: inactive; Shiga toxin inh: inactive; NS1 function inh: inactive; AmpC inh no detg: 3.5µM

What do the screens show for `O=C(Nc1ccccc1C(F)(F)F)c1cc2ncc(CCCl)cn2n1`?
AmpC detergent: inactive; CHX counter: 23; Shiga toxin inh: 77; NS1 function inh: inactive; AmpC inh no detg: inactive

Results for FC(F)(F)c1cccc(Nc2c3c(nc4ccc(Cl)cc24)CCC3)c1 ?
AmpC detergent: inactive

Results for COc1ccc(/C(N)=N/OC(=O)CCCc2ccccc2)cc1OC ?
AmpC detergent: inconclusive; CHX counter: 27; Shiga toxin inh: inactive; NS1 function inh: inactive; AmpC inh no detg: inactive

Results for CC(=O)Nc1ccc(Nc2cc(C)nc3c(-c4ccccc4)cnn23)cc1 ?
AmpC detergent: inactive; CHX counter: 34; Shiga toxin inh: 71; NS1 function inh: inactive; AmpC inh no detg: inactive

How did Cc1nnc(NC(=O)C(=O)c2cc(C)n(-c3ccc(C)c(C)c3)c2C)s1 do in these assays?
AmpC detergent: inactive

Results for O=C(CSc1ccc2nnc(-c3ccccn3)n2n1)Nc1ccc2c(c1)OCO2 ?
AmpC detergent: inconclusive; CHX counter: inactive; Shiga toxin inh: inactive; NS1 function inh: inactive; AmpC inh no detg: inactive

What do the screens show for `CCNC(=O)CC1C(=O)N(c2ccccc2)C(=O)N1Cc1ccc(F)cc1` (configuration not stated)?
AmpC detergent: inactive

Results for CCOc1ccc(C(=O)N(Cc2ccccc2)c2cccc(C)c2)cc1OC ?
AmpC detergent: inactive; CHX counter: inactive; Shiga toxin inh: inactive; NS1 function inh: inactive; AmpC inh no detg: inactive

Source: PubChem (National Center for Advancing Translational Sciences (NCATS))
